Results filed as inconclusive are left out. A number with no mark means an inactive call. Calls come from the whole dose curve; as a rule, active = well fitted curve in the direction sought with a large enough effect; inconclusive = small, poorly fitted or top-dose-only effect, or another doubt; inactive = no such curve, though single readings can be large; an effect the other way counts as inactive or inconclusive.
Test: qHTS assay to identify small molecule inhibitors of chordoma cells - UCH-1 (AID 1259355); note: nearly all actives have a fitted effect of over 55% in size
Conditions: UCH-1 chordoma viability, CellTiter-Glo, 48 h, combination, with auranofin plus four topoisomerase inhibitors; series mostly up to 46.1 µM; activity, negative = inhibition: at the top concentration
How it was run: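 Luminescent ATP read-out (CellTiter-Glo, 30min at room temperature) measured viability of UCH-1 cells exposed for 48hr to test drugs at 15 concentrations, co-dosed with a five-agent combination of auranofin, camptothecin, doxorubicin, rubitecan and topotecan.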
% is set by controls: 0 for no effect and ±100 for the full control effect.

Row | SMILES | activity, negative = inhibition
1 | CO[C@@H]1[C@@H](O[C@@H]2O[C@H](C)[C@@H](O[C@H]3C[C@@](C)(O)[C@@H](O)[C@H](C)O3)[C@H](N(C)C)[C@H]2O)[C@@H](CC=O)C[C@@H](C)[C@@H](O[C@@H]2CC[C@H](N(C)C)[C@@H](C)O2)/C=C/C=C/C[C@@H](C)OC(=O)C[C@H]1O | 4.38% [at 20.6 µM]
2 | Nc1ncnc2c1ncn2[C@@H]1O[C@H](COP(=O)(O)OP(=O)(O)OP(=O)(O)O)[C@@H](O)[C@H]1O | -6.49%
3 | COC(=O)C1=C(C#N)NC(C)=C(C(=O)OC(C)C)C1c1cccc([N+](=O)[O-])c1 (configuration not stated) | -10.8%
4 | CO[C@H]1C=CO[C@@]2(C)Oc3c(C)c(O)c4c(O)c(c(/C=N/N5CCN(C6CCCC6)CC5)c(O)c4c3C2=O)NC(=O)/C(C)=C\C=C[C@H](C)[C@H](O)[C@@H](C)[C@@H](O)[C@@H](C)[C@H](OC(C)=O)[C@@H]1C | -21.3%
5 | CCCCCCC(O)C/C=C/CCCCCCCC(=O)O (configuration not stated) | -12.1%
6 | CC(Cc1ccc(O)c(O)c1)C(C)Cc1ccc(O)c(O)c1 (configuration not stated) | -7.63%
7 | CCCCCCOc1ccc(C(=N)N(CCCC)CCCC)c2ccccc12 | -7.77%
8 | C=C[C@]1(C)C[C@@H](OC(=O)CSC(C)(C)CNC(=O)[C@H](N)C(C)C)[C@]2(C)[C@H](C)CC[C@]3(CCC(=O)[C@H]32)[C@@H](C)[C@@H]1O | -15.6%

Test: qHTS assay to identify small molecule inhibitors of chordoma cells - UCH-2 (AID 1259356)
Conditions: UCH-2 chordoma viability, CellTiter-Glo ATP luminescence, 48 h; series mostly up to 46.1 µM; activity change, negative = inhibition: at the top concentration

Row | SMILES | activity change, negative = inhibition
9 | CC(NNC(=O)c1ccccc1)c1ccccc1 (configuration not stated) | 0.19%
10 | CO/N=C(\C(=O)N[C@@H]1C(=O)N2C(C(=O)O)=C(CSc3cnns3)CS[C@H]12)c1csc(N)n1 | -2.9%
11 | C[C@@H]1[C@H](O)[C@@H](C)/C=C/C=C\C=C\C=C\C=C\C=C\C=C\[C@H](O[C@@H]2O[C@H](C)[C@@H](O)[C@H](N)[C@@H]2O)C[C@@H]2O[C@](O)(C[C@@H](O)C[C@@H](O)[C@H](O)CC[C@@H](O)C[C@@H](O)CC(=O)O[C@H]1C)C[C@H](O)[C@H]2C(=O)O (stereo in doubt) | 16.2%
12 | CCCCC(=O)N(Cc1ccc(-c2ccccc2-c2nn[nH]n2)cc1)[C@@H](C(=O)O)C(C)C | 11.3%
13 | CC[N+](CC)(CC)CCC(O)(c1ccccc1)C1CCCCC1 (configuration not stated) | 5.46% [at 20.6 µM]
14 | CNc1cc(OC)c(C(=O)N[C@H]2CCN(Cc3ccccc3)[C@H]2C)cc1Cl | -16.7%
15 | Clc1cc(Cl)c(OCC#CI)cc1Cl | 5.07%
16 | CC1(C)S[C@@H]2[C@H](NC(=O)[C@@H](NC(=O)N3CCNC3=O)c3ccccc3)C(=O)N2[C@H]1C(=O)O | 4.96% [at 20.6 µM]
17 | CNC(C)[C@@H]1CC[C@@H](N)[C@@H](O[C@H]2[C@H](O)[C@@H](O[C@H]3OC[C@](C)(O)[C@H](NC)[C@H]3O)[C@H](N)C[C@@H]2N)O1 (some centres not stated) | 16.6% [at 20.6 µM]
18 | CCC1OC(=O)C[C@@H](O)[C@H](C)[C@@H](O[C@@H]2O[C@H](C)C[C@H](N(C)C)[C@H]2O)[C@@H](CC=O)C[C@@H](C)C(=O)/C=C/[C@]2(C)OC2C1C (some centres not stated) | -29.2%
19 | Nc1ccn([C@H]2CS[C@@H](CO)O2)c(=O)n1 | 8.61%
20 | CCC(=O)O[C@@H]1CC(=O)O[C@H](C)C/C=C/C=C/[C@H](O)[C@H](C)C[C@H](CC=O)[C@H](O[C@@H]2O[C@H](C)[C@@H](O[C@H]3C[C@@](C)(O)[C@@H](OC(=O)CC)[C@H](C)O3)[C@H](N(C)C)[C@H]2O)[C@H]1OC | 7.16% [at 20.6 µM]
21 | CO[C@H]1C[C@H](O[C@H]2[C@H](C)[C@@H](O[C@@H]3O[C@H](C)C[C@H](N(C)C)[C@H]3OC(C)=O)[C@@H](C)C[C@]3(CO3)C(=O)[C@H](C)[C@@H](OC(C)=O)[C@@H](C)[C@@H](C)OC(=O)[C@@H]2C)O[C@@H](C)[C@@H]1OC(C)=O | 6.09% [at 20.6 µM]
22 | O=C(COc1ccc(Cl)cc1)OCCNC12CC3CC(CC(C3)C1)C2 | 7.32%
23 | CO[C@@H]1[C@@H](O[C@@H]2O[C@H](C)[C@@H](O[C@H]3C[C@@](C)(O)[C@@H](O)[C@H](C)O3)[C@H](N(C)C)[C@H]2O)[C@@H](CC=O)C[C@@H](C)[C@@H](O[C@@H]2CC[C@H](N(C)C)[C@@H](C)O2)/C=C/C=C/C[C@@H](C)OC(=O)C[C@H]1O | 7.5% [at 20.6 µM]
24 | Nc1ncnc2c1ncn2[C@@H]1O[C@H](COP(=O)(O)OP(=O)(O)OP(=O)(O)O)[C@@H](O)[C@H]1O | 0.759%
25 | COC(=O)C1=C(C#N)NC(C)=C(C(=O)OC(C)C)C1c1cccc([N+](=O)[O-])c1 (configuration not stated) | 0.226%
26 | CO[C@H]1C=CO[C@@]2(C)Oc3c(C)c(O)c4c(O)c(c(/C=N/N5CCN(C6CCCC6)CC5)c(O)c4c3C2=O)NC(=O)/C(C)=C\C=C[C@H](C)[C@H](O)[C@@H](C)[C@@H](O)[C@@H](C)[C@H](OC(C)=O)[C@@H]1C | 2.38%
27 | C=C[C@]1(C)C[C@@H](OC(=O)CSC(C)(C)CNC(=O)[C@H](N)C(C)C)[C@]2(C)[C@H](C)CC[C@]3(CCC(=O)[C@H]32)[C@@H](C)[C@@H]1O | 5.26%
